These results are taken from the antibiotic and cytotoxicity screens of Wong et al. (2023).

In all, about 39,000 compounds went through this assay and about 500 (1.3%) were called active. Only a selection was taken, and actives are over-represented in it overall.

For this assay, the system named is S. aureus RN4220. Description: growth inhibition call (relative growth <= 0.2). To be noted: 50 µM.
Turning to `COC1=C2C[C@@H](C)C[C@H](OC)[C@H](O)[C@@H](C)/C=C(\C)[C@H](OC(N)=O)[C@@H](OC)/C=C\C=C(/C)C(=O)NC(=CC1=O)C2=O`, the growth inhibition call is “inactive”.

With `COc1ccc(NC(=O)Nc2ccc3c(c2)C(=O)N([C@H](C)CO)C[C@@H](C)[C@H](CN(C)CC2CC2)OCCCC[C@@H](C)O3)cc1`, the growth inhibition call was “inactive”. As to `CCCN(C)C[C@@H]1OCCCC[C@H](C)Oc2ccc(NC(=O)Nc3ccc(C(F)(F)F)cc3)cc2C(=O)N([C@H](C)CO)C[C@@H]1C`, the growth inhibition call was “inactive”. As for `CN1CCN(C(=O)C[C@@H]2CC[C@H]3[C@@H](COC[C@H](O)CN3C(=O)Nc3cc(Cl)cc(Cl)c3)O2)CC1`, the growth inhibition call is “inactive”. With `Cn1c(=O)c2c(nc(SCSc3nc4c(c(=O)n(C)c(=O)n4C)n3C)n2C)n(C)c1=O`, the growth inhibition call is “inactive”. Take `C[C@H](CO)N1C[C@H](C)[C@@H](CN(C)Cc2ccc3c(c2)OCO3)Oc2ccc(NC(=O)Nc3ccc(C(F)(F)F)cc3)cc2C1=O`: the growth inhibition call was “inactive”. With `C[C@H]1CN([C@@H](C)CO)C(=O)c2cc(NC(=O)CCCN(C)C)ccc2O[C@H]1CN(C)Cc1ccc(C(=O)O)cc1`, the growth inhibition call was “inactive”.

`CCC(=O)O[C@H]1[C@H](O[C@@H]2[C@@H](C)[C@H](O[C@H]3C[C@@](C)(OC)[C@@H](O)[C@H](C)O3)[C@@H](C)C(=O)O[C@H](CC)[C@@](C)(O)[C@H](O)[C@@H](C)C(=O)[C@H](C)C[C@@]2(C)O)O[C@H](C)C[C@@H]1N(C)C`: the growth inhibition call was “inactive”. Regarding `C[C@H]1CN([C@@H](C)CO)C(=O)c2cccc(NC(=O)Nc3ccc(C(F)(F)F)cc3)c2O[C@@H]1CN(C)C(=O)NC1CCCCC1`, the growth inhibition call is “inactive”. With `COc1cc(Cc2cc3c(c(CCc4ccccc4)n2)[Si](C(C)C)(C(C)C)OC3)cc(OC)c1OC`, the growth inhibition call is “inactive”. Regarding `Cn1cnc(CCNC(=O)C[C@H]2CC[C@@H]3[C@H](COC[C@H](O)CN3C(=O)Nc3ccc(C(F)(F)F)cc3)O2)c1`, the growth inhibition call is “active”. `NCCn1cccn1`: the growth inhibition call was “inactive”.

`C=CCOC(=O)O[C@H]1[C@@H](OC)O[C@H](COC(=O)NCCCCCC(=O)NO)[C@@H](OC(=O)[C@H](CC=C)Cc2cccc(Br)c2)[C@@H]1OC(=O)[C@H](CC=C)Cc1ccccc1`: the growth inhibition call is “inactive”. On to `COc1c(C)cc(-c2cc3c(c(CCc4ccccc4)n2)[Si](C(C)C)(C(C)C)O[C@H]3c2ccccc2)cc1C`, for which the growth inhibition call is “active”. With `Cc1ccc(S(=O)(=O)N(C)C[C@H]2Oc3ccc(NC(=O)NC(C)C)cc3CC(=O)N([C@H](C)CO)C[C@H]2C)cc1`, the growth inhibition call is “inactive”. Under `C[C@@H]1CN([C@H](C)CO)C(=O)CCCn2cc(nn2)CO[C@H]1CN(C)S(C)(=O)=O` stands “inactive”. Regarding `COc1c(C)c2c(c(O)c1CC=C(C)CCC(=O)O)C(=O)OC2`, the growth inhibition call was “inactive”. Consider `C[C@@H]1CCCCO[C@@H](CN(C)S(=O)(=O)c2cn(C)cn2)[C@@H](C)CN([C@H](C)CO)C(=O)c2cc(NS(=O)(=O)c3cn(C)cn3)ccc2O1`, for which the growth inhibition call was “inactive”. On to `CN1CCC(=C2c3ccccc3Sc3ccccc32)CC1.O=C(O)C=CC(=O)O`, for which the growth inhibition call is “inactive”. Under `C[C@H]1CN([C@@H](C)CO)C(=O)c2cccc(NC(=O)Nc3ccccc3)c2O[C@@H]1CN(C)C(=O)Nc1ccc(C(F)(F)F)cc1` stands “inactive”; under `FC(F)(F)c1cc(NC(=S)Nc2ccc(Br)cc2-c2nn[nH]n2)cc(C(F)(F)F)c1`, “active”.

Consider `C[C@@H]1CN([C@H](C)CO)S(=O)(=O)c2ccc(-c3cccc(C(=O)N(C)C)c3)cc2O[C@H]1CN(C)C(=O)Cc1ccccn1`, for which the growth inhibition call is “inactive”. Regarding `COc1ccc(NC(=O)N(C)C[C@H]2OCCCC[C@@H](C)Oc3ccc(NC(=O)Nc4ccccc4)cc3C(=O)N([C@H](C)CO)C[C@H]2C)cc1`, the growth inhibition call is “inactive”.

Regarding `O=C(Nc1cc(C(F)(F)F)cc(C(F)(F)F)c1)Nc1cnn(-c2ccc([N+](=O)[O-])cc2)c1C(F)(F)F`, the growth inhibition call was “inactive”. As for `Cc1[nH]c2ccccc2c1C(=O)CSc1ccc(Cl)cc1`, the growth inhibition call is “inactive”. For the compound `NNC(=O)[C@@H]1C(c2ccccc2)[C@H]1C(=O)NN` (some centres undefined), the growth inhibition call was “inactive”.

`C[C@@H]1CN([C@H](C)CO)C(=O)c2cccc(NC(=O)Nc3ccc(C(F)(F)F)cc3)c2O[C@@H]1CN(C)C(=O)NC1CCCCC1`: the growth inhibition call was “inactive”. Consider `C[C@H](CO)N1C[C@H](C)[C@H](CN(C)S(=O)(=O)c2ccc(Cl)cc2)Oc2c(NC(=O)Nc3cccc4ccccc34)cccc2C1=O`, for which the growth inhibition call is “inactive”.

With `CCOC(=O)CNC(=O)c1cc(C)on1`, the growth inhibition call was “inactive”. For the compound `C[C@H]1CN([C@@H](C)CO)C(=O)Cc2cc(NS(=O)(=O)c3cn(C)cn3)ccc2O[C@@H]1CN(C)Cc1ccncc1`, the growth inhibition call is “inactive”. Under `COC(=O)[C@H]1c2cc3c(c(O)c2[C@@H](O[C@@H]2O[C@H](C)[C@H](OC)[C@](C)(OC)[C@@H]2OC)C[C@@]1(C)O)C(=O)c1c(O)cc2c(c1C3=O)O[C@H]1O[C@@]2(C)[C@@H](O)[C@H](N(C)C)[C@@H]1O` stands “active”; under `C[C@@H]1CN([C@@H](C)CO)C(=O)Cc2cc(NS(=O)(=O)c3ccc(Cl)cc3)ccc2O[C@@H]1CN(C)C(=O)Nc1ccc(C(F)(F)F)cc1`, “inactive”; under `Cc1noc(C)c1S(=O)(=O)Nc1ccc2c(c1)C(=O)N([C@H](C)CO)C[C@H](C)[C@@H](CN(C)Cc1ccncc1)O2`, “inactive”. For the compound `Cc1nnc(SCC2=C(C(=O)[O-])N3C(=O)C(NC(=O)Cn4cnnn4)C3SC2)s1.[Na+]` (centres undefined), the growth inhibition call is “active”. In the case of `Cc1cc(OCCCS(C)(=O)=O)cc(C)c1-c1cccc(COc2ccc3c(c2)OC[C@H]3CC(=O)O)c1`, the growth inhibition call is “active”. Take `C[C@H]1CN([C@@H](C)CO)C(=O)c2cccc(NC(=O)Nc3ccc(C(F)(F)F)cc3)c2O[C@@H]1CN(C)C(=O)Nc1ccc(C(F)(F)F)cc1`: the growth inhibition call is “inactive”. Take `CO[C@@H]1CN(C)C(=O)c2ccc(NS(=O)(=O)c3ccccc3)cc2OC[C@@H](C)N(C(=O)NC(C)C)C[C@H]1C`: the growth inhibition call was “inactive”. Turning to `Cc1noc(C)c1NC(=O)Nc1cccc2c1O[C@@H](CN(C)C(=O)Nc1ccc(C(F)(F)F)cc1)[C@@H](C)CN([C@H](C)CO)C2=O`, the growth inhibition call was “inactive”. Regarding `C=CC[C@H](CC(=O)NCCO)C(=O)N[C@H](COC(=O)[C@@H](CC=C)CC(=O)OC(C)(C)C)Cc1ccccc1`, the growth inhibition call was “inactive”. Regarding `C[C@@H]1CCCCO[C@@H](CN(C)C(=O)Nc2ccc3c(c2)OCO3)[C@@H](C)CN([C@@H](C)CO)C(=O)c2cc(NC(=O)Nc3ccc(F)cc3)ccc2O1`, the growth inhibition call was “inactive”. Turning to `CC(C)NC(=O)N(C)C[C@@H]1Oc2c(NS(=O)(=O)c3ccc(F)cc3)cccc2C(=O)N([C@H](C)CO)C[C@H]1C`, the growth inhibition call is “inactive”. As to `C[C@H](O)C#Cc1cnc2c(c1)C(=O)N([C@@H](C)CO)C[C@H](C)[C@@H](CN(C)Cc1cncnc1)O2`, the growth inhibition call is “inactive”. Consider `CCCN(C)C[C@H]1OCCCC[C@@H](C)Oc2ccc(NC(=O)Nc3ccc(OC)cc3)cc2C(=O)N([C@H](C)CO)C[C@@H]1C`, for which the growth inhibition call was “inactive”.

`O=C(C[C@@H]1CC[C@H]2[C@@H](COC[C@@H](O)CN2C(=O)Nc2cc(Cl)cc(Cl)c2)O1)N1CCOCC1`: the growth inhibition call is “active”. With `CCCN(C)C[C@@H]1OCCCC[C@@H](C)Oc2ccc(NC(=O)Nc3ccc(C(F)(F)F)cc3)cc2C(=O)N([C@H](C)CO)C[C@H]1C`, the growth inhibition call was “active”. The entry for `CON=C(C(=O)N[C@@H]1C(=O)N2C(C(=O)OCOC(=O)C(C)(C)C)=C(C=Cc3scnc3C)CS[C@H]12)c1csc(N)n1` is “active”; for `CC[C@@H](C)CCCCC(=O)N[C@@H](CCN)C(=O)N[C@H](C(=O)N[C@@H](CCN)C(=O)N[C@H]1CCNC(=O)[C@H]([C@@H](C)O)NC(=O)[C@H](CCN)NC(=O)[C@H](CCN)NC(=O)[C@H](CC(C)C)NC(=O)[C@@H](Cc2ccccc2)NC(=O)[C@@H](CCN)NC1=O)[C@@H](C)O` it is “inactive”. Under `CC(C)NC(=O)N(C)C[C@H]1Oc2ccc(NC(=O)NC3CCCCC3)cc2CC(=O)N([C@H](C)CO)C[C@H]1C` stands “inactive”; under `CCCNC(=O)c1cc2c(c(-c3cccc(-c4cccc(F)c4)c3)n1)[C@H](CCO)N([S@@](=O)C(C)(C)C)C2`, “active”.

Regarding `COc1ccc(NC(=O)N(C)C[C@H]2Oc3ccc(NC(=O)Cn4cnnn4)cc3C(=O)N([C@H](C)CO)C[C@@H]2C)cc1`, the growth inhibition call is “inactive”. The entry for `CN1C(=O)c2cc(NC(=O)C3CCC3)ccc2OC[C@@H]2O[C@H](CC(=O)NCCc3ccncc3)CC[C@@H]21` is “inactive”; for `CO[C@@H]1CN(C)C(=O)c2cc(NC(=O)C3CC3)ccc2OC[C@@H](C)N(C(=O)Nc2ccc(C(F)(F)F)cc2)C[C@H]1C` it is “inactive”; for `Cc1cc(C(=O)Nc2cccc3c2O[C@@H](CN(C)Cc2ccncc2)[C@@H](C)CN([C@@H](C)CO)C3=O)n(C)n1` it is “inactive”. `CCN1CCN(C(=O)NC(C(=O)NC2C(=O)N3C2SC(C)(C)C3C(=O)[O-])c2ccccc2)C(=O)C1=O.[Na+]` (centres undefined): the growth inhibition call is “active”. On to `CCCNC(=O)N1[C@@H]2Cn3c(cccc3=O)[C@H]1[C@@H](C(=O)NCC(F)(F)F)[C@@H]2CO`, for which the growth inhibition call is “inactive”. `Clc1ccc(C(Cn2ccnc2)OCc2ccsc2Cl)c(Cl)c1` (centres undefined): the growth inhibition call was “active”. With `C[C@H](CO)N1C[C@H](C)[C@H](CN(C)C(=O)CCCN(C)C)OCCCC[C@H](C)Oc2ccc(NS(C)(=O)=O)cc2C1=O`, the growth inhibition call was “inactive”.

Consider `COc1ccc2c3c(n(c2c1)C)[C@H](CO)N(Cc1cc(cc(c1)OC)OC)C[C@]13CN(C1)C(=O)NC(C)C`, for which the growth inhibition call is “inactive”. Turning to `NC(=O)CSc1nnnn1-c1ccccc1`, the growth inhibition call is “inactive”.

As for `C[C@H](CO)N1C[C@H](C)[C@H](CN(C)C(=O)CCC(F)(F)F)OCCCC[C@H](C)Oc2ccc(NC(=O)Nc3ccccc3)cc2C1=O`, the growth inhibition call is “inactive”. In the case of `O=C(C[C@H]1CC=CCCC(=O)OCCNC1=O)NCCO`, the growth inhibition call was “inactive”. In the case of `C[C@@H]1CCCCO[C@H](CN(C)C(=O)NC2CCCCC2)[C@H](C)CN([C@@H](C)CO)C(=O)c2cc(NC(=O)Nc3ccc4c(c3)OCO4)ccc2O1`, the growth inhibition call is “inactive”.

As for `O=C(NCCN1CCOCC1)[C@@]1(Cc2ccccc2)N=C(c2ccc(OCCCO)cc2)O[C@H]1c1ccccc1`, the growth inhibition call is “inactive”. Regarding `COc1ccc(CCN2C(=O)[C@@]3(Cc4ccccc42)c2ccccc2C(=O)N(C2CCCCC2)[C@H]3c2ccc(CO)cc2)cc1`, the growth inhibition call was “inactive”.

Regarding `CN(C)CCC=C1c2ccccc2CCc2ccccc21.Cl`, the growth inhibition call is “inactive”. On to `N[C@H]1CCN(c2nc3c(cc2F)c(=O)c(C(=O)O)cn3-c2ccc(F)cc2F)C1`, for which the growth inhibition call is “active”. For the compound `CCC[C@@H]1C[C@@H](C(=O)N[C@H]([C@H]2O[C@H](SC)[C@H](O)[C@@H](O)[C@H]2O)[C@@H](C)Cl)N(C)C1`, the growth inhibition call was “active”. As to `Cc1coc2c1C(=O)C(=O)c1c-2ccc2c1CCCC2(C)C`, the growth inhibition call was “inactive”. In the case of `CC(C)NC(=O)N(C)C[C@@H]1OCCCC[C@@H](C)Oc2ccc(NS(=O)(=O)c3cn(C)cn3)cc2C(=O)N([C@H](C)CO)C[C@H]1C`, the growth inhibition call was “inactive”.

Regarding `C[C@H](CO)N1C[C@H](C)[C@@H](CN(C)C(=O)Cc2ccncc2)Oc2ncc(C#Cc3ccccc3F)cc2C1=O`, the growth inhibition call is “inactive”. As for `CC(O)C1C(=O)N2C(C(=O)[O-])=C(SC3Cn4cnc[n+]4C3)C(C)C12` (centres undefined), the growth inhibition call is “inactive”. With `Cc1noc(C)c1S(=O)(=O)Nc1cccc2c1O[C@@H](CN(C)Cc1ccc(C(=O)O)cc1)[C@@H](C)CN([C@H](C)CO)C2=O`, the growth inhibition call is “inactive”.

On to `Cc1noc(C)c1NC(=O)Nc1ccc2c(c1)C(=O)N([C@@H](C)CO)C[C@@H](C)[C@@H](CN(C)C(=O)Nc1ccc(C(F)(F)F)cc1)O2`, for which the growth inhibition call is “active”. With `Cl.O=C(O)c1cn(-c2ccc(F)cc2)c2cc(N3CCNCC3)c(F)cc2c1=O`, the growth inhibition call is “active”.
